Laboratory results: PubChem BioAssay (EPA / NIEHS)
The source made the active and inactive calls. Rule for the calls: active = hit-call score of the fitted dose curve at least 0.9, where 1 is the maximum; inactive = score below 0.9.

What was measured:
[1] = ATG_CRE_CIS: Attagene CIS-FACTORIAL HepG2 Assay for human cAMP Responsive Element (CRE) binding protein 3 (AID 2282926); conditions: HepG2 CRE cis-reporter, Attagene multiplexed mRNA; actives raise or lower the signal
Outline: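 HepG2 cells transiently transfected with cis-element-driven multiple reporter transcription units; CRE reporter mRNA measured 24 h after dosing by RT-PCR, 6-FAM labelling, HpaI digestion and capillary electrophoresis. Bidirectional fit versus DMSO baseline.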

[2] = target: CCAAT/enhancer-binding protein beta (Homo sapiens) (UniProt P17676); test: ATG_C_EBP_CIS: Attagene CIS-FACTORIAL HepG2 Assay for human CCAAT/Enhancer Binding Protein (C/EBP) beta (AID 2282927); conditions: HepG2 Attagene cis-factorial transcription factor reporter; actives raise or lower the signal
Chain of CCAAT/enhancer-binding protein beta (Homo sapiens) (P17676 whole entry, looked up): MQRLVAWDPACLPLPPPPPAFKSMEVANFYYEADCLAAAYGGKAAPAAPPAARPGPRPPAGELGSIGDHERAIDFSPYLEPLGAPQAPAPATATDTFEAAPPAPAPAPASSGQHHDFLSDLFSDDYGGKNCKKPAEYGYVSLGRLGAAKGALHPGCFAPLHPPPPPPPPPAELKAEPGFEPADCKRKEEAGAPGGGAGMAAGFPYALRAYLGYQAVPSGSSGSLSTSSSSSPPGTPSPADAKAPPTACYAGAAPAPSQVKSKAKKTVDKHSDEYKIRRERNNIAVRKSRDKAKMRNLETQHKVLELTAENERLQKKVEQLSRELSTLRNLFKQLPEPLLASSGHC
Outline: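 Following a 24 h incubation with test chemical, transfected HepG2 cells yielded RNA whose reporter transcripts were quantified by RT-PCR and fluorescent capillary electrophoresis, with DMSO serving as baseline for bidirectional fitting.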

[3] = ATG_CMV_CIS: Attagene CIS-FACTORIAL HepG2 Assay for human CMV (Internal Marker) (AID 2282928); conditions: HepG2 CMV promoter reporter, transcription factor profiling; actives raise or lower the signal;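 note: endpoint acts as a background internal control marker rather than a target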
Outline: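 CMV internal-marker background readout in transiently transfected HepG2 cells bearing cis-regulated reporter units. Reporter mRNA is measured 24 h after dosing by RT-PCR and capillary electrophoresis, with bidirectional fitting against DMSO.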

[4] = ATG_DR4_LXR_CIS: Attagene CIS-FACTORIAL HepG2 Assay for human Liver X Receptor (LXR), DR4 submotif (AID 2282929); conditions: HepG2 Attagene DR4 cis-reporter, mRNA transcription; actives raise or lower the signal
Outline: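 Total RNA from 24 h-treated, MRTU-transfected HepG2 cells underwent reverse transcription, PCR, fluorescent primer extension and restriction digestion before capillary electrophoresis. Both increases and decreases in reporter signal were fitted against DMSO.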

[5] = target: Aryl hydrocarbon receptor (Homo sapiens) (UniProt P35869); test: ATG_Ahr_CIS: Attagene CIS-FACTORIAL HepG2 Assay for human Aryl Hydrocarbon Receptor (Ahr) (AID 2282930); conditions: HepG2 AhR cis-factorial reporter transcription; actives raise or lower the signal
Chain of Aryl hydrocarbon receptor (Homo sapiens) (P35869 whole entry, looked up): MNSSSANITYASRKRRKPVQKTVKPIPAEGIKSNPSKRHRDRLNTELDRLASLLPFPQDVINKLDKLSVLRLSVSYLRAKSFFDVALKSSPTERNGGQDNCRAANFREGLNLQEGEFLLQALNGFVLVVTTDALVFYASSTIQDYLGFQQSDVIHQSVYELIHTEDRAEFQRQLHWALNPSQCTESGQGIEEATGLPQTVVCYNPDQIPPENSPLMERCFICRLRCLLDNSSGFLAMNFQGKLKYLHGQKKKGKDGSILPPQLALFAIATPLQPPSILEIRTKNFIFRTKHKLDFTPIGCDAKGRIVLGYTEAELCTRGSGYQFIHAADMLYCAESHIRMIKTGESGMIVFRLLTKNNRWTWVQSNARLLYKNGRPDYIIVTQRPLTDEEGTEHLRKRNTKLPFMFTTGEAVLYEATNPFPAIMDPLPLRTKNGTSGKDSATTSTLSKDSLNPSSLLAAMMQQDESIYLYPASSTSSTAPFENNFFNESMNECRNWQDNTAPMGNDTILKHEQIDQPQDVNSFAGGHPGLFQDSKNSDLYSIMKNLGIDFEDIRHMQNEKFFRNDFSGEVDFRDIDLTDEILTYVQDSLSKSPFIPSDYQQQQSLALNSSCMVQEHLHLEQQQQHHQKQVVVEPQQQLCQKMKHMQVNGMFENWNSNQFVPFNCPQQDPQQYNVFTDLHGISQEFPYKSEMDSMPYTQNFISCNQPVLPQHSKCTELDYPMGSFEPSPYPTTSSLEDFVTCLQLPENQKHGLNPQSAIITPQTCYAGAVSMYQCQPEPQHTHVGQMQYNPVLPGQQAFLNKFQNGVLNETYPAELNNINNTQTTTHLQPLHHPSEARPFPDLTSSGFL
Outline: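 Values derive from bidirectional fitting against DMSO negative control. Underlying signal: cis-element reporter mRNA in transiently transfected HepG2, harvested 24 h post-dose and measured by RT-PCR plus capillary electrophoresis.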

[6] = ATG_AP_1_CIS: Attagene CIS-FACTORIAL HepG2 Assay for human Activator Protein 1 (AP-1) (AID 2282931); conditions: HepG2 Attagene cis-factorial AP-1 reporter mRNA; actives raise or lower the signal
Outline: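 HepG2, transient cis-reporter transfection; 24 h; readout RT-PCR/CE fluorescence; DMSO baseline, gain and loss fitted.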

[7] = ATG_BRE_CIS: Attagene CIS-FACTORIAL HepG2 Assay for human Bone Morphogenetic Protein (BMP) Response Element (BRE) (AID 2282933); conditions: HepG2 BMP response element reporter, Attagene transcription factor profiling; actives raise or lower the signal
Outline: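 After a 24 h chemical treatment, transiently transfected HepG2 cells were lysed for RNA; reporter transcripts were quantified by fluorescent RT-PCR and capillary electrophoresis, normalised to DMSO.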

[8] = target: Transcription factor E2F1 (Homo sapiens) (UniProt Q01094); test: ATG_E2F_CIS: Attagene CIS-FACTORIAL HepG2 Assay for human E2F Transcription Factor 1 (AID 2282935); conditions: HepG2 Attagene cis-reporter, E2F reporter RNA transcripts; actives raise or lower the signal
Chain of Transcription factor E2F1 (Homo sapiens) (Q01094 whole entry, looked up): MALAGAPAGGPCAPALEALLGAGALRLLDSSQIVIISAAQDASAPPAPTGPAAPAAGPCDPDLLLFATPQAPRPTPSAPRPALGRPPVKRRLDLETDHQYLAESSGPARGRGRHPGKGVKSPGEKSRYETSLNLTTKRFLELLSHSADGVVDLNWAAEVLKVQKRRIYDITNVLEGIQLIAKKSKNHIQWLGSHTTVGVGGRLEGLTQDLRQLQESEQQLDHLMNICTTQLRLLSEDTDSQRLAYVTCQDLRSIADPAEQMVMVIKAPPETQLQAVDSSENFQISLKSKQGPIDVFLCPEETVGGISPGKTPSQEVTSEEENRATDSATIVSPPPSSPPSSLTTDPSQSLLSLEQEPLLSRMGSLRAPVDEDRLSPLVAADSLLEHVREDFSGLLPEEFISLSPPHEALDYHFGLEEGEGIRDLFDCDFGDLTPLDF
Outline: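 HepG2 cells transiently transfected with multiplexed cis-element reporter units, dosed for 24 h. Reporter mRNA measured by RT-PCR, 6-FAM primer-extension labeling, HpaI digestion and capillary electrophoresis; bidirectional fit versus DMSO baseline.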

[9] = ATG_M_61_CIS: Attagene CIS-FACTORIAL HepG2 Assay for M61 Transcription Factor (Internal Marker) (AID 2282937); conditions: HepG2 Attagene CIS-FACTORIAL M61 internal marker reporter; actives raise or lower the signal
Outline: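 Transfect HepG2 with MRTUs; dose 24 h; isolate RNA; reverse-transcribe with DNase I treatment; PCR-amplify, FAM-label and cut with HpaI for 2 h at 37 C; resolve by CE. Bidirectional fitting against DMSO.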

[10] = ATG_EGR_CIS: Attagene CIS-FACTORIAL HepG2 Assay for human Early Growth Response 1 (EGR1) (AID 2282938); conditions: HepG2 Attagene CIS-FACTORIAL EGR reporter mRNA; actives raise or lower the signal
Outline: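 After a 24 h treatment of transiently transfected HepG2 cells, total RNA was reverse-transcribed and reporter sequences PCR-amplified, labelled and run on capillary electrophoresis. Reporters sit under cis-regulatory promoters sensing endogenous factors.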

[11] = ATG_M_19_CIS: Attagene CIS-FACTORIAL HepG2 Assay for M19 Transcription Factor (Internal Marker) (AID 2282939); conditions: HepG2 Attagene CIS-FACTORIAL M19 internal marker reporter; actives raise or lower the signal
Outline: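 In this multiplexed cell assay, transiently transfected HepG2 reporter units report endogenous transcription-factor activity; after 24 hours of treatment, labelled reporter cDNA fragments are quantified by capillary electrophoresis and fitted bidirectionally against DMSO.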

[12] = ATG_ERE_CIS: Attagene CIS-FACTORIAL HepG2 Assay for Estrogen Response Element (ERE) (AID 2282940); conditions: HepG2 ERE cis-reporter, Attagene RNA transcript; actives raise or lower the signal
Outline: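 Measuring endogenous transcription factor output, the assay doses transfected HepG2 cells for 24 hours and quantifies reporter transcripts by fluorescent RT-PCR and capillary electrophoresis, with DMSO as baseline.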

[13] = ATG_Ets_CIS: Attagene CIS-FACTORIAL HepG2 Assay for human Erythroblast Transformation Specific (ETS) (AID 2282941); conditions: HepG2 ETS cis-reporter transcription, actives raise or lower the signal
Outline: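 HepG2 cells transfected with multiple cis-regulated reporter units measuring endogenous ETS-driven transcription, 24 h after dosing. Reporter mRNA quantified by RT-PCR with capillary electrophoresis; bidirectional fit relative to DMSO.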

[14] = target: Hepatocyte nuclear factor 3-beta (Homo sapiens) (UniProt Q9Y261); test: ATG_FoxA2_CIS: Attagene CIS-FACTORIAL HepG2 Assay for human Forkhead box A2 (FOXA2) (AID 2282942); conditions: HepG2 cis-reporter transcription factor activity, 24 h; actives raise or lower the signal
Chain of Hepatocyte nuclear factor 3-beta (Homo sapiens) (Q9Y261 whole entry, looked up): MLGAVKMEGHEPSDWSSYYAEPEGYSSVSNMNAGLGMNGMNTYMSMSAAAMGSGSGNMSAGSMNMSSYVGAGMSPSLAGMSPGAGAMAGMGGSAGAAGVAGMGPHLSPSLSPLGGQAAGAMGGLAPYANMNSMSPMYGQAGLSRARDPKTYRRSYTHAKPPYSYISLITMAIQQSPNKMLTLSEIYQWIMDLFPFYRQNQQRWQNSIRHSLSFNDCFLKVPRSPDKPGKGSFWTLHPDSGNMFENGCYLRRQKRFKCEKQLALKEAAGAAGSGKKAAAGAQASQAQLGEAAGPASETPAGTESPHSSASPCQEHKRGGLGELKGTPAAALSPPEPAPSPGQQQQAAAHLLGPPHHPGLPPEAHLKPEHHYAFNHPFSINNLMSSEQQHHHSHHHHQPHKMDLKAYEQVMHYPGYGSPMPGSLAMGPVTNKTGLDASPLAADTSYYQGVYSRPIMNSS
Outline: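 24 h dosing of HepG2 bearing cis-reporter constructs; mRNA readout by RT-PCR/CE fluorescence; bidirectional fit, DMSO baseline.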

[15] = ATG_FoxO_CIS: Attagene CIS-FACTORIAL HepG2 Assay for human Forkhead box O (FoxO) (AID 2282943); conditions: HepG2 Attagene cis-reporter, FoxO element, mRNA; actives raise or lower the signal
Outline: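 Values reflect reporter mRNA induction or loss in HepG2 cells 24 h post-dosing, fitted bidirectionally with DMSO as negative control and baseline. Detection used RT-PCR and fluorescence capillary electrophoresis.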

[16] = ATG_GATA_CIS: Attagene CIS-FACTORIAL HepG2 Assay for human GATA Binding Protein (AID 2282944); conditions: HepG2 GATA cis-element reporter, Attagene multiplex mRNA; actives raise or lower the signal
Outline: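 Measures endogenous transcription factor-driven reporter mRNA in HepG2 cells transiently carrying cis-regulated constructs. 24 h dosing; RNA via oligo(dT) reverse transcription, PCR, HpaI digestion, capillary electrophoresis; fitted relative to DMSO.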

[17] = ATG_AP_2_CIS: Attagene CIS-FACTORIAL HepG2 Assay for human Activator Protein 2 (AP-2) (AID 2282932); conditions: HepG2 AP-2 cis-reporter, Attagene transcription factor profiling; actives raise or lower the signal
Outline: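 HepG2 cells were transiently transfected with multiple cis-promoter reporter transcription units and dosed for 24 h. Reporter mRNA was measured by RT-PCR with capillary electrophoresis fluorescence; bidirectional fits relative to DMSO baseline.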

[18] = ATG_E_Box_CIS: Attagene CIS-FACTORIAL HepG2 Assay for human Enhancer Box (E-box) (AID 2282936); conditions: HepG2 E-box cis-reporter transcription, actives raise or lower the signal
Outline: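 HepG2 cells transiently transfected with multiplexed cis-element reporter units sensing endogenous transcription factor activity; 24 h compound exposure. Reporter mRNA measured by RT-PCR, 6-FAM primer extension, HpaI digestion and capillary electrophoresis; bidirectional fit versus DMSO.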

[19] = target: Retinoic acid receptor alpha (Homo sapiens) (UniProt P10276); test: ATG_DR5_RAR_CIS: Attagene CIS-FACTORIAL HepG2 Assay for human Retinoic Acid Receptor Alpha (RARE), DR5 submotif (AID 2282934); conditions: HepG2 Attagene cis-factorial RARE DR5 reporter, mRNA; actives raise or lower the signal;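 for AC50: reporter responds to endogenous RAR alpha beta and gamma in HepG2 not RARA alone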
Chain of Retinoic acid receptor alpha (Homo sapiens) (P10276 whole entry, looked up): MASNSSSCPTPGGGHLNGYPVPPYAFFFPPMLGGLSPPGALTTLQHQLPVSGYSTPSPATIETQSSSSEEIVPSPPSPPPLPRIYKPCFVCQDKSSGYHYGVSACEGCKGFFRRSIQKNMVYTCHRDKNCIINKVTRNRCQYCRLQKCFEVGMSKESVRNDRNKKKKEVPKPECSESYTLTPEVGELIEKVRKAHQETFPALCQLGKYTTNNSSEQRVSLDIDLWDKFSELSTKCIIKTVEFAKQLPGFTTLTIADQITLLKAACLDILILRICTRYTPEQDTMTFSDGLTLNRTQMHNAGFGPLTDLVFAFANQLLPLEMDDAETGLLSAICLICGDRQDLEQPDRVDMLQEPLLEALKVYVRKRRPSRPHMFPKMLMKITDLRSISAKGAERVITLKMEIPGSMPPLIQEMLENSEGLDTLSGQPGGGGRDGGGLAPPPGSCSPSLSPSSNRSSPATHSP
Outline: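 Endpoint fitted in both directions relative to DMSO as negative control. It reflects DR5 cis-element reporter mRNA induction in transiently transfected HepG2 cells, measured 24 h after dosing through RT-PCR and fluorescent capillary electrophoresis.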

Measured: AC50

O=C1OC2(c3ccc(O)cc3Oc3cc(O)ccc32)c2ccccc21
active: [5] 25.9 µM
not listed: [17] | [18] | [19]
inactive: all other assays above

CCC=C(C)C=O
active: [12] 27.4 µM
not listed: [6] | [9] | [19]
inactive: all other assays above

CC(=O)OC(C)(C)C1CC=C(C)CC1 (stereo not drawn)
active: [5] 8.48 µM
not listed: [6] | [12] | [13]
inactive: all other assays above

CC(=O)OCC=C(C)CCC=C(C)CCC=C(C)C
active: [3] 63.2 µM | [4] 33.4 µM | [6] 48.1 µM | [17] 145 µM | [11] 183 µM | [12] 25.1 µM | [13] 179 µM | [14] 146 µM | [15] 128 µM
inactive: [1] | [2] | [7] | [19] | [8] | [18] | [9] | [10]

NCCN1CCNCC1
active: [12] 32.5 µM
not listed: [6] | [16] | [18]
inactive: all other assays above

CCCCCCCCCC(=O)OCC
active: [1] 92.2 µM | [5] 58.8 µM | [19] 63.2 µM
not listed: [6] | [18]
inactive: all other assays above

CCCCC/C=C\C=C\C(=O)OCC
active: [1] 58.8 µM | [3] 123 µM | [4] 55.1 µM | [19] 28.3 µM | [10] 58.3 µM | [14] 71.5 µM
not listed: [5]
inactive: all other assays above

CCCC(O)C(CC)CO (stereo not drawn)
not listed: [6] | [13] | [19]
inactive: all other assays above

C=C(C)C(=O)OCCC(C)OC(=O)C(=C)C (stereo not drawn)
not listed: [5] | [16]
inactive: all other assays above

CN1CCc2cccc3c2[C@H]1Cc1ccc(O)c(O)c1-3
active: [3] 5.76 µM | [4] 18.8 µM | [6] 3.75 µM | [19] 1.67 µM | [18] 2.76 µM | [12] 0.386 µM
not listed: [5]
inactive: all other assays above

CC(=O)c1ccc(C)cc1
not listed: [6] | [7] | [13] | [16] | [19]
inactive: all other assays above

[Cu+]
active: [5] 15 µM
not listed: [7] | [17]
inactive: all other assays above

CCCCCCCCOC(C)=O
not listed: [6] | [9]
inactive: all other assays above

CCCCCCCCCCO[C@@H]1O[C@H](CO)[C@@H](O)[C@H](O)[C@H]1O
active: [4] 125 µM
not listed: [6]
inactive: all other assays above

[O-]/[N+](=N\O)c1ccccc1
active: [5] 4.26 µM
not listed: [6] | [12]
inactive: all other assays above

CCCCCCOc1ccc(O)cc1
active: [3] 33.4 µM | [4] 44.1 µM | [12] 2.79 µM
not listed: [6] | [18]
inactive: all other assays above

N=C1N=C(N)c2ccccc21
active: [4] 100 µM | [12] 18.1 µM
not listed: [6] | [16] | [19]
inactive: all other assays above
